# Source: PubChem BioAssay
# This is a sample that favours compounds with a hit; in the whole collection about 6.6% have one here.
# KB-V1 MDR tox: kills drug-selected multidrug resistant KB-V1 cells. KB-V1 MDR cells viability, CellTiter-Glo, 72 h. Potency, µM (titrated, usually from 46.1 µM), most hits filed as cytotoxic. 400,000 tested, 3.4% active. AID 1347076; note: % is set by controls: 0 for no effect and ±100 for the full control effect; nearly all actives have a fitted effect of over 60% in size
#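 Cells of the MDR subline KB-V1 are plated, dosed with compound at multiple concentrations, and incubated 72 h at 37 degrees C; CellTiter-Glo is then added and luminescence read after 10 min.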
# KB-3-1 cytotox: kills parental KB-3-1 adenocarcinoma cells. 400,000 tested, 1.4% active. AID 1347075. KB-3-1 viability, CellTiter-Glo ATP luminescence, 72 h. Potency, µM (titrated, usually from 46.1 µM), actives largely listed as cytotoxic; note: % is set by controls: 0 for no effect and ±100 for the full control effect; nearly all actives have a fitted effect of over 60% in size
#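 KB-3-1 parental drug-naive adenocarcinoma cells in DMEM/10% FBS, incubated 72 h at 37 C with pin-transferred compounds across a concentration series. Viability by CellTiter-Glo luminescence; concentration-response curves fitted after normalization.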
# RGS4 inh: inhibitors of human regulator of G protein signaling 4 | Potency, µM (titrated, usually from 114 µM), inactives show top-dose activity change, negative = inhibition, usual class: inhibitors | Transcreener GDP fluorescence polarization, RGS4-accelerated GTP hydrolysis | 390,000 tested, 0.039% active | AID 504845; note: % is set by controls: 0 for no effect and ±100 for the full control effect; nearly all actives have a fitted effect of over 75% in size
# Target sequence (P49798 whole entry, looked up): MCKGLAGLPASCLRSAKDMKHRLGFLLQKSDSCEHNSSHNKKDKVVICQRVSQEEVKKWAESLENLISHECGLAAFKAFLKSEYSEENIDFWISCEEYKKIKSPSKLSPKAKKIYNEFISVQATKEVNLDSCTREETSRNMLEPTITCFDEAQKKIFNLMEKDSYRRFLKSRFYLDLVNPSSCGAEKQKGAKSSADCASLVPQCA
#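 MLSMR compounds (23 nl, pin-transferred) preincubated 10 min at room temperature with a 500nM (2x) first reagent, then RGS4 at 900nM (2x) plus Transcreener GDP mix added; fluorescence polarization (620/688 nm) read before and after 90 min at 30 °C.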
# TSG101-PTAP inh: blocks PTAP/TSG101 interaction to inhibit HIV-1 budding; Potency, µM (top dose mostly 115 µM), for inactives: top-dose activity change, negative = inhibition, most hits filed as inhibitors; Q99816; AID 493005; 340,000 tested, under 10 active; Fluorescence polarization, FITC-PTAP peptide / Tsg101 binding; active = well fitted inhibition curve with a large enough effect in the main read-out, with a control signal flat, not every such curve was filed as active; inconclusive = small, poorly fitted or top-dose-only effect, or effect the other way, or a change in a side signal; inactive = no such curve, though single readings can be large or run the other way; note: % of control where 0% means no effect
# Target sequence (Q99816 whole entry, looked up): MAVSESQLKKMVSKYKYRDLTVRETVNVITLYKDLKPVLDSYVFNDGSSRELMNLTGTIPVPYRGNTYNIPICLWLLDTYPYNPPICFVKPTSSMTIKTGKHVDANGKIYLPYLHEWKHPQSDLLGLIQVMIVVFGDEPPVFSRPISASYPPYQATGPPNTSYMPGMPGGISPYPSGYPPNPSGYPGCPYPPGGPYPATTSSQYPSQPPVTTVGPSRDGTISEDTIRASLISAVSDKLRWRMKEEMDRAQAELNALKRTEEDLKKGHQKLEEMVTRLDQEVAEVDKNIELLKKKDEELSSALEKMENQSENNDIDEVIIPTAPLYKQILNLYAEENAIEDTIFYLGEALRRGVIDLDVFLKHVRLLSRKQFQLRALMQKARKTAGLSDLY
#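 Compounds were pin-transferred onto Tsg101 binding domain (10 uM final) in HEPES pH 7.5 buffer, then FITC-PTAP peptide was added at 50 nM final. After 20 min at RT, polarization reported peptide displacement across a qHTS concentration series.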
# MCF10A rereplic: induces DNA re-replication in MCF 10a normal breast cells; Potency, µM (titrated, usually from 46.1 µM), inactives show top-dose activity, positive = re-replication, hits mostly activators; 350,000 tested, 2.9% active; MCF 10A DNA re-replication, Hoechst nuclear intensity, 48 h; note: % of control where 0% means no effect; nearly all actives have a fitted effect of over 50% in size
# SW480 rerep: inducers of DNA re-replication in SW480 colon cancer cells; SW480 DNA re-replication, Hoechst DNA content imaging, 48 h; Potency, µM (titrated, usually from 46.1 µM), for inactives: top-dose re-replication activation, actives largely listed as activators; 340,000 tested, 1.8% active; note: % of control where 0% means no effect; nearly all actives have a fitted effect of over 55% in size
#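 Readout is total intensity of Hoechst-stained nuclei, excited at 405 nm and collected at 500-530 nm. Compound treatment lasted 48 hr at 37 C in 5% CO2 before staining.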
# Numbers without * were called inactive; i = inactive; ? = inconclusive; nt = no result shown; ! = not confirmed by another sample; [ ] = remark or other dose. Unless noted, calls come from the whole dose curve; as a rule, active = well fitted curve in the direction sought with a large enough effect; inconclusive = small, poorly fitted or top-dose-only effect, or another doubt; inactive = no such curve, though single readings can be large; an effect the other way counts as inactive or inconclusive. Potency is the fitted concentration of half-maximal effect.
SMILES,KB-V1 MDR tox,KB-3-1 cytotox,RGS4 inh,TSG101-PTAP inh,MCF10A rereplic,SW480 rerep
COc1cccc(CC(=O)Nc2ccc3nc(C)sc3c2)c1,?,i,-2%,1%,-9%,9.2µM*
C=CCc1cc(C)ccc1OCC(O)CN1CCN(c2ccccc2)CC1 (centres undefined),i,i,13%,-3%,6%,3%
CCOc1ccc(NC(=O)CSc2nnc(-c3ccc(C)cc3)c(-c3ccc(C)cc3)n2)cc1,i,i,10%,nt,nt,nt
CCOC(=O)c1ccc(NC(=O)Cn2nc(C)c3ccccc3c2=O)cc1,i,i,-4%,-1%,2%,?
Cc1ccc(NC(=S)NCC23C=CC(O2)C2C(=O)N(c4ccc(C)cc4)C(=O)C23)cc1 (centres undefined),13µM*,i,?,1%,?,?
COc1ccc(-c2noc(-c3ccccc3C(=O)NCc3ccco3)n2)cc1,?,i,2%,-1%,4%,3%
C#CCOCCOCCOCCNc1nc(N2CCN(C(=O)Cn3cc(CCCCN)nn3)CC2)nc(N2CCN(C(=O)[C@H](Cc3ccc(O)cc3)n3cc(CCO)nn3)CC2)n1,i,i,4%,-6%,3.7µM*,5%[9.22 µM]
O=C(Nc1ccccc1C(F)(F)F)N1CCC(CN2CCc3ccccc3C2)CC1,nt,nt,-19%,nt,nt,nt
COc1cc(C2c3c(-c4ccccc4O)n[nH]c3C(=O)N2CCO)ccc1OCc1ccccc1 (centres undefined),i,i,-1%,nt,nt,nt
O=C(CSc1nc2c(cnn2-c2ccc(F)cc2)c(=O)[nH]1)N1CCOCC1,i,i,41%,-1%,5%,-5%
Cc1cc(NC(=O)COC(=O)c2ccc(S(=O)(=O)N3CCCc4ccccc43)cc2)no1,?,15µM*,23%,-4%,9.2µM*,15µM*
Cc1ccc(C2=C(O)C(=O)C(c3ccc(C)cc3)=C(O)C2=O)cc1,15µM*,?,-2%,1%,?,17%
COc1ccc(NC(=O)N(C)[C@H]2C[C@H]3c4[nH]c5ccc(-c6ccc(OC)cc6)cc5c4CCN3C[C@H]2[C@H](C)O)cc1,?,21µM*,nt,nt,nt,nt
COc1ccc(NC(=O)c2ccc(CNS(=O)(=O)c3ccc4c(c3)C(C)(C)C(=O)N4C)cc2)cc1,nt,nt,-20%,nt,nt,nt
O=C(COc1ccc(/C=N/NC(=O)c2cc3ccccc3o2)cc1Cl)Nc1ccccc1,9.2µM*,7.3µM*,-128%,14%,?,8%
Cc1ccc(C(C)C)c(OCc2ccc(-c3nnco3)cc2)c1,i,i,33%,-4%,23µM*,9%
COc1cc(OC)cc(C(=O)NCCCCCCNC(=O)c2cc(OC)cc(OC)c2)c1,18µM*,i,-16%,-6%,2%,?
Cc1oc(-c2ccc(C(=O)Nc3cccc(C(F)(F)F)c3)cc2)nc1CSc1ccccc1,nt,nt,-13%,nt,nt,nt
CN(C)c1ccc(-c2ccnc3c2CC(C)(C(=O)NCc2cccs2)O3)cc1 (centres undefined),i,?,nt,nt,nt,nt
COc1ccc2c(c1)CCc1c-2nc2ccccc2c1N1CCOCC1,?,?,-30%,-6%,16µM*,?
CCOC(=O)c1c2c3c(cccc3n(C)c1=O)C(=O)c1ccccc1-2,21µM*,?,-11%,-8%,23%,0%
Cc1ccc(NC(=O)c2ccc(Cl)c(N3C(=O)C=CC3=O)c2)cc1,?,?,?,-7%,15µM*,13µM*
COC(=O)c1c(NC(=O)c2cccc(S(=O)(=O)N3CCN(C)CC3)c2)sc(C)c1C,i,i,-18%,-2%,21µM*,?
COc1ccccc1CNC(=O)c1cc(Sc2cccc(Cl)c2)nc2ccccc12,nt,nt,-23%,nt,nt,nt
CCN(CC)S(=O)(=O)c1ccc2c(c1)nc(CCC(=O)Nc1ccccc1Cc1ccccc1)n2CC,21µM*,i,2%,-10%,22%,?
SMILES,KB-V1 MDR tox,KB-3-1 cytotox,RGS4 inh,TSG101-PTAP inh,MCF10A rereplic,SW480 rerep
Cc1ccc(N(C)S(=O)(=O)c2ccc(-c3cnc(C4CC4)o3)cc2)cc1,2.9µM*!,3.3µM*!,3%,-2%,?,?
O=C(c1ccc2ncsc2c1)N1CCN(c2ccccc2Cl)CC1,?,i,42%,-4%,28%,28%
Cc1ccccc1OCCNC(=O)CNC(=O)c1ccccc1O,16µM*,i,-28%,-8%,12%,-7%
Cc1c(P(=S)(c2ccccc2)c2ccccc2)[n+]2ccccc2n1C/C=C/c1ccccc1,i,10µM*,nt,nt,nt,nt
Cc1coc2cc3oc(=O)c(CC(=O)NCc4ccccc4)c(C)c3cc12,nt,nt,-12%,nt,nt,nt
COc1ccc2nc(SCC(=O)O)nc(C)c2c1,i,i,14%,-3%,-1%,-11%[9.22 µM]
Cc1c(C(=O)Nc2ccc(-c3nnc4n3CCCCC4)cc2)oc2ccc(Br)cc12,8.2µM*,i,-4%,2%,5%,-15%
CCOC(=O)/C(N=Nc1ccc(C(=O)O)cc1[N+](=O)[O-])=C(\C)O,i,i,-16%,-2%,3.7µM*,-67%
CCOC(=O)O[C@@H](C)OC(=O)[C@@H]1N2C(=O)[C@@H](NC(=O)[C@@H](N)c3ccccc3)[C@H]2SC1(C)C,nt,nt,nt,nt,-2%[20.6 µM],-3%[20.6 µM]
Cc1cnc2c3c(cc(Cl)c2c1)-c1ccccc1S(=O)(=O)N3,nt,nt,-51%,nt,nt,nt
CCC1CCCCN1c1cc(C)nc2cc(-c3cccc(C)c3)nn12 (centres undefined),i,i,5%,-4%,3.5µM*,?
Cc1ccc(S(=O)(=O)CCC(=O)N2CCN(c3ccccc3O)CC2)cc1,i,i,11%,-4%,?,9.2µM*
Cc1ccc(NS(=O)(=O)c2ccc(-c3cnc(C4CC4)o3)cc2)cc1,?,18µM*,-16%,0%,10µM*,18µM*
Nc1c(C(=O)OCC2CCCO2)c2nc3ccccc3nc2n1C1CCCC1 (centres undefined),23µM*,?,-2%,-8%,?,27%
O=C(C[n+]1cccc(Br)c1)c1cccc([N+](=O)[O-])c1,i,i,nt,nt,nt,nt
CC(=O)Nc1nc(-c2ccc3c(c2)CCN3C(=O)C2CC2)c(C)s1,15µM*,?,-1%,-4%,24%,?
COc1ccc(NC(=O)c2ccccc2)cc1NS(=O)(=O)c1ccc(F)cc1,i,i,-22%,2%,-1%,-19%
Cc1cc(N(C)C)cc(C)c1C=O,i,i,nt,nt,nt,nt
Fc1ccc2nc(Nc3nc4cc5c(cc4s3)OCCO5)sc2c1,?,?,0%,-1%,15µM*,20%
